Screens deposited in PubChem by several laboratories.
An excerpt weighted towards active compounds, which were near 4.6% of everything screened.
tim10-1 inh = inhibits growth of tim10-1 mutant yeast | inhibition, % at 20 µM | 2.2% of 330,000 active | S. cerevisiae tim10-1 ts strain growth, BacTiter-Glo, 24 h;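 active = inhibition of at least 40%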;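 also: mutant grown at 25 °C; 0% = DMSO wells with yeast and 100% = wells holding no yeast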
tim23-1 inh = inhibits growth of tim23-1 mutant yeast | S. cerevisiae tim23-1 growth, BacTiter-Glo luminescence, 24 h | inhibition, % at 20 µM | 1.3% of 330,000 active | AID 463212;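 active = growth inhibition of the mutant yeast at or above 50%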;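 also: temperature-sensitive mutant grown at 25 °C; plate controls were DMSO-treated mutant yeast for no effect and medium wells lacking yeast for full effect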
TIM10 inh = inhibits growth of TIM10 yeast strain. S. cerevisiae TIM10 strain growth, BacTiter-Glo luminescence, 24 h. inhibition, % at 10 µM. 1.4% of 330,000 active. AID 463195;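 active = inhibition of 40% or more at the single tested concentration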;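 also: wild-type TIM10 isogenic control strain grown at permissive 25 °C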
SKKanGAS inh = SKKanGAS growth inhibition. S. pyogenes SKKanGAS, kanamycin growth, BacTiter-Glo, 6 h. inhibition, % at 7.5 µM. 1.3% of 300,000 active. AID 1662;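 active = mean replicate score, as percent of positive control median, at least 50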;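 also: strain carries kanamycin resistance gene driven by streptokinase promoter and grows in 40 µg/ml kanamycin; loss of luminescence reflects streptokinase promoter inhibition or plain growth inhibition; 0% = median of DMSO wells and 100% = positive control at its reference dose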
V-ATPase pHluor = regulators of yeast V-ATPase proton transport. S. cerevisiae, pHLuorin cytosolic pH fluorescence. response, % at 10 µM. 0.37% of 350,000 active. AID 504577; in the data active = response mostly above about 7.3%, no sharp cut-off; inactive = mostly below about 5.4%; also: actives read high
PfHsp90 set2 = reduces growth (ATP signal) of yeast expressing P. falciparum Hsp90 | inhibition, % at 9.4 µM | S. cerevisiae expressing PfHsp90, BacTiter-Glo ATP, 48 h; yeast lacking PDR1 and PDR3 efflux regulators | 0.32% of 310,000 active;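 active = every replicate shows inhibition above about 80%, whatever the replicate mean, limit read from the data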;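 also: 0% = DMSO neutral controls and 100% = 20 µM radicicol positive controls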
tim10-1 confirm = tim10-1 yeast growth inhibition, confirmed | shares compounds with tim10-1 inh | S. cerevisiae tim10-1 ts strain growth, BacTiter-Glo, 24 h | inhibition, % at 20 µM | 56% of 7,400 active | AID 463213;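 active = inhibition of yeast growth at or above a set limit in either of two repeat tests at 20 µM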;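 also: tim10-1 mutant grown at permissive 25 °C to find synthetic lethal compounds; 0% = DMSO yeast wells and 100% = medium wells without yeast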
Active calls of the source: *; . = no result given.

SMILES	tim10-1 inh	tim23-1 inh	TIM10 inh	SKKanGAS inh	V-ATPase pHluor	PfHsp90 set2	tim10-1 confirm
Cc1nn(Cc2ccc([N+](=O)[O-])cc2)c(=O)n1N(C)c1ncc(C(F)(F)F)cc1Cl	42.7*	27.1	23.8	3.6	-50.1	9.2	26.9*
CCn1c(CN2CCN(c3ccc(Cl)cc3)CC2)nc2ccccc21	52.4*	36.5	35.7	.	-3.5	38.5	33.6*
N#CC1=C(N)Oc2n[nH]c(-c3cccs3)c2C1c1ccncc1 (stereo not drawn)	5.3	12.7	-1.9	-2.6	-5.4	-0.4	.
Cc1ccc(-c2nc(NCc3cccnc3)c3ccccc3n2)cc1	45.5*	38.2	11.3	-1.1	0.0	27.1	29.8
COc1cccc(OC)c1C(=O)Nc1ccc(Br)c(C(=O)c2ccccc2)c1	40.6*	34.7	5.0	-1.5	-2.6	2.3	9.3
COc1ccc(/C=C/C(=O)c2cc3cccc(OC)c3oc2=O)cc1	42.5*	22.6	10.1	7.2	-1.1	5.3	9.8
Nn1c(SCC(=O)Nc2ccc(OC(F)F)cc2)nnc(Cc2ccccc2)c1=O	-16.9	-25.7	9.1	4.6	-1.0	-16.2	.
C/C(=N\NC(=O)c1ccc(Cl)c(Cl)c1)c1ccccn1	51.9*	49.1	23.2	91.9*	4.7	-28.3	47.3*
CS(=O)(=O)N1CCC(Oc2ccccc2C(=O)NCCCc2cccnc2)CC1	8.6	6.4	0.9	-21.6	1.4	-19.1	.
Cc1cc(C)c2c(-n3cccc3)c(C(=O)NNS(=O)(=O)c3ccc(Cl)cc3)sc2n1	43.4*	40.5	31.6	28.5	2.0	-16.8	32.5*
O=C(CSc1nnnn1Cc1ccccc1)c1ccccc1	22.5	34.4	32.8	-0.7	-0.8	6.0	.
NS(=O)(=O)c1ccc(NC(=S)Nc2ccn(Cc3cccc4ccccc34)n2)cc1	7.4	-26.3	1.1	26.9	0.0	-31.7	.
Cc1ccc(S(=O)(=O)N(CC(=O)N2CCC(C(N)=O)CC2)c2cccc(C(F)(F)F)c2)cc1	-3.8	-8.8	10.7	-2.3	0.3	-4.1	.
COc1ccc(-c2onc3ccc(C(=O)/C=C/N(C)C)cc23)cc1	34.1	31.3	34.9	3.2	0.5	-37.0	.
Nc1cc(S(=O)(=O)N2CCCCC2)ccc1N1CCCCC1	45.2*	34.1	24.4	.	-0.7	3.2	26.6
CCc1nc2ccc(C(=O)N3CCN(c4cccc(OC)c4)CC3)cc2nc1CC	45.5*	39.3	23.8	0.8	4.0	-13.7	13.4
CCOc1cc(N2CCOCC2)c(OCC)cc1NC(=O)c1ccc2ccccc2n1	44.8*	31.5	16.5	3.5	-0.9	38.6	22.3
Cc1ccc(-c2ccc([C@H]3[C@@H]4C=CCC[C@@]4(C)C(=O)N3Cc3ccccc3)c(F)c2)cc1	18.2	1.1	6.2	43.0	0.5	-2.0	.
O=C(C1CCC(C(=O)N2CCc3ccccc32)CC1)N1CCc2ccccc21 (stereo not drawn)	9.9	12.2	-6.7	8.6	-4.4	.	.
COc1ccc(Nc2nc(Nc3ccc(OC)cc3OC)nc(N3CCN(C)CC3)n2)c(OC)c1	-7.5	10.2	-2.1	2.0	-3.5	-22.5	.
CC1C(=O)Nc2ccc(S(=O)(=O)N3CCCCCC3)cc21 (stereo not drawn)	0.3	2.7	-0.7	.	-2.1	11.4	.
COc1cccc(/C=N/Nc2nc(Nc3ccccc3)nc(-n3nc(C)cc3C)n2)c1O	45.2*	41.5	14.2	98.2*	-0.7	.	27.4
CCSc1ncc(/C=N/Nc2ccccc2)n1C	-4.0	14.6	-23.5	9.7	0.1	-14.5	.
O=C1CC(SCc2nc3ccccc3[nH]2)C(=O)N1c1ccc(F)c(Cl)c1 (stereo not drawn)	54.1*	21.2	35.4	19.2	5.4	15.0	42.5*
Cn1c(/C=C/c2ccc(Br)cc2)c([N+](=O)[O-])c(=O)n(C)c1=O	41.8*	29.7	22.8	7.8	8.8	-48.3	24.8
SMILES	tim10-1 inh	tim23-1 inh	TIM10 inh	SKKanGAS inh	V-ATPase pHluor	PfHsp90 set2	tim10-1 confirm
S=C(Nc1ccccc1)Nc1ccc(OCc2ccc(Cl)cc2Cl)cc1	48.0*	3.5	21.5	-2.0	7.5	15.1	18.8
Cc1cc(C)nc(OC(=O)c2c(Cl)cc(Cl)cc2Cl)n1	44.3*	35.8	22.2	-15.4	-2.1	14.5	33.4*
COc1ccc(Cl)cc1N(C(=O)Nc1cccc(Cl)c1)C1=NCC(C)S1 (stereo not drawn)	18.4	9.9	-3.4	25.6	2.8	-12.5	.
CC(C)Cn1c(N)c(C(=O)CSc2ccccc2)c(=O)n(C)c1=O	.	.	.	9.7	1.2	-17.8	.
COc1ccc(-n2cc3c(-c4cccc(Br)c4)nnc(C)c3n2)cc1	46.2*	48.4	26.2	28.3	-3.4	-5.4	30.5
Cc1c(C(=O)N/N=C/c2ccccn2)nnn1-c1nonc1N	29.5	24.7	14.2	-1.7	1.4	13.2	.
CCCCc1ccc(S(=O)(=O)N2CCN(C(=O)c3ccco3)CC2)cc1	51.7*	33.6	23.4	-0.3	0.5	4.8	32.0*
C#CCn1c(=NC(=O)CN2C(=O)CCC2=O)sc2cc(S(N)(=O)=O)ccc21	11.3	-3.0	3.2	-4.1	0.5	-0.8	.
O=C(NCc1ccccc1)C(Cc1ccccc1)N1C(=O)C2C3CCC(C3)C2C1=O (stereo not drawn)	40.4*	13.6	2.1	7.8	1.2	.	15.7
Cn1c(NCc2c(O)ccc3ccccc23)nc2ccccc21	45.4*	36.3	27.7	4.8	-4.9	.	33.1*
CCn1c(COc2cccc(C)c2)nnc1SCC(=O)CC(=O)Nc1ccccc1OC	47.6*	20.5	18.6	.	-7.0	3.2	13.2
Cc1ccc2nc(NC(=O)C3CCCN(S(=O)(=O)c4cccc5nsnc45)C3)sc2c1 (stereo not drawn)	41.2*	25.9	31.8	26.7	2.6	-12.2	20.4
Nc1sc(-c2ccccc2)c(Cc2ccccc2)c1C(=O)O	53.2*	18.9	20.1	12.4	-12.0	-7.5	34.8*
CN(C)CCCNS(=O)(=O)c1ccc(Cl)s1	5.0	30.6	9.6	-0.5	0.1	4.5	.
O=C(Nc1nnc(SCc2ccc(F)cc2)s1)c1ccc2ncsc2c1	.	.	.	-10.3	-0.7	-6.1	.
Cc1ccc(NC(=O)C(C)OC(=O)COc2cccc(C(F)(F)F)c2)cc1 (stereo not drawn)	9.0	20.0	-36.4	.	-0.6	6.5	.
O=C1NC(=O)/C(=C/c2cccc3ccccc23)S1	47.0*	41.0	12.0	24.9	-2.8	-35.2	34.6*
O=C(CN1c2ccccc2Sc2ccccc21)NNC(=O)Nc1ccc(Cl)cc1	8.3	-1.2	23.0	36.6	-0.6	-22.2	.
CCOC(=O)C1=NN(C(=O)c2ccccc2)C(O)(c2ccc(C)cc2)C1 (stereo not drawn)	30.7	17.6	21.0	6.9	3.6	14.0	.
